This passage reports seed-corrected z-score results from PubChem BioAssay AID1159506 (National Center for Advancing Translational Sciences (NCATS), 2015).

The full ranking holds about 59,000 sequences; the median of the read-out is about -0.00055, and the lowest 2% start at about -2. The full list was thinned out, with the lowest values kept by preference.

This assay in a line: Identification of proteins required for the processing of the EWS-FLI1 nascent transcript.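 Further: robust z of luciferase light less the median z of siRNAs with the same seed.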 The settings on record: TC32 Ewing sarcoma NR0B1-luc vs CMV-luc (EWS-FLI1 target promoter against control promoter), 48 h; screened at 20 nM (by protocol). How it is done:
Ewing sarcoma (ES) cells depend on the EWS-FLI1 fusion transcription factor for cell survival. Using an assay of EWS-FLI1 activity and genome-wide siRNA screening we have identified proteins required for the processing of the EWS-FLI1 nascent transcript. Parallel genome-wide siRNA-mediated RNAi screens were conducted in Ewing sarcoma TC32 cell lines expressing a luciferase (luc) reporter protein driven by either the promoter of the EWS-FLI1 target gene NR0B1 (TC32-NR0B1-luc) or the CMV promoter (TC32-CMV-luc). Luciferase activity was assessed 48 hours post siRNA-transfection.
Twenty microl of serum-free media containing Lipofectamine RNAiMax (0.05 microl) was added to wells containing siRNA (0.8 pmol). Lipid and siRNA were allowed to complex for 45 min at ambient temperature before addition of 600 cells in RPMI-1640, 20% FBS to yield final transfection mixtures containing 20 nM siRNA in RPMI-1640, 10% FBS. Luciferase expression was measured using OneGlo (Promega, Madison, WI). The genome-wide screening campaign was conducted using Ambion's human genome library version 4.1 (Ambion, Austin TX). This library targets approximately 21000 human genes, three siRNAs per gene. Each siRNA is arrayed in an individual well of a 384-well plate. Parallel transfections were conducted in TC32-NR0B1-luc and TC32-CMV-luc cell lines and luciferase expression (OneGlo, Promega) was assayed 48 h later on a PerkinElmer Envision 2104 Multilabel plate reader (PerkinElmer, Waltham, MA). Qiagen's AllStars Negative control was incorporated on all screening plates for normalization (16 wells per plate). Qiagen, Germantown, MDsiGL4 was incorporated as a positive transfection control (16 wells per plate) on all plates. […] The raw luciferase data for the NR0B1- and CMV-luc screens were normalized and z-score-MAD transformed using standard methods (Chung et al., 2008). The miRNA-like seed sequence of every siRNA was determined and the median z-score for all siRNA sequences with the same seed sequence was calculated. This z-score was subtracted from the z-score associated with each siRNA with that seed sequence to generate a seed-adjusted z-score value (Z) that was used when the results for the three siRNAs corresponding to each gene were compared (Marine et al., 2012)
In turn, UGUUGUUCUUGACUGACUG against SNRPD2P1 returned a seed-corrected z-score of -4.32. The sequence AACUGGAUAGGAGGACUGC against HSF5 gave a seed-corrected z-score of -0.327.

UUUCAUAUGUGAAUCCUCC against TCN2: the seed-corrected z-score was found to be 0.641. As to UUAGCUUCAACGGUGUUAC against E2F8, the seed-corrected z-score is -1.58. Turning to UUAGGGCUUGGUAUAGAGG against ST18, the seed-corrected z-score is 0.568.

Turning to UCCAUCGUCAAUGUUAUCC against HNRNPH3, the seed-corrected z-score was -5.45. UGAAACACCAUUAAAACGG against TDG had a seed-corrected z-score of 0.355.

For UAGUUGUUCAGCGAGGUCC against CEP250, the seed-corrected z-score was -0.0255.

Sequence AUCGAUUUUAAUGAACCGC against RPS4X gave a seed-corrected z-score of 1.4. As for AGAUGUGAUAGUGCUCUGG against TMEM52B, the seed-corrected z-score was -2.02. The sequence UUAAAUACAGCUCCUGUUA against AQP11 gave a seed-corrected z-score of 0.0289. For the sequence ACAGGCUUUAUCAUACUGC against ZXDC, the seed-corrected z-score was -0.245.

In turn, UCAAGUAAACUAGUCGUUU against VKORC1L1 registered a seed-corrected z-score of -0.26. UUGAGUUUGAUGCCGCUGC against MKNK2 had a seed-corrected z-score of -0.331.

Turning to UAUUGAACUUCAAGGGUCG against EFTUD2, the seed-corrected z-score is -2.91. As to UUAUAUAUCUCCUGGAGCG against AGPAT3, the seed-corrected z-score was -0.537. As for UUGCUGAACGCGAUGAUCU against PRDX2, the seed-corrected z-score is 0.201. For UUGUCGUGAAAUGAAACUC against TTLL11, the seed-corrected z-score was -0.262. The sequence UGCUUGCGAACAAACAGCC against SCD5 came in with a seed-corrected z-score of 0.624. As to UACUGAGAUAGUCAAAUUC against CYB5D1, the seed-corrected z-score stood at -0.0466. In turn, UCCGGUAAGACAUUCUCUG against EAPP had a seed-corrected z-score of 0.402. As to UUAGGUGCGCGGCUAACUG against COL9A3, the seed-corrected z-score is -2.65. With UUAGCAAGCAUCCUUUCGC against LTN1, the seed-corrected z-score was -0.45. In the case of UUUAUUUAGACUUAUGAUC against PTH, the seed-corrected z-score is -2.27. UAAGUGAUUGGAGGUAAAG against LOC727775 gave a seed-corrected z-score of 0.67. AAACGAAAAAUGAACACUC against POU3F1 came in with a seed-corrected z-score of 0.371. As for GGCUGGUCGUGAUCUUUCC against SPDYE2, the seed-corrected z-score was 0.846. Sequence UUCAUAUAUGAGUCAAUGG against HMG20A had a seed-corrected z-score of 0.779. Next, ACGGCCUCCACUAUGUUUC against RPS26P31: 0.368. The sequence UUGUAUGAUUUUGCAAUUG against LINC01014 gave a seed-corrected z-score of -0.168. The sequence UAAGGUUCGACCUGCAGAG against MNX1-AS1 came in with a seed-corrected z-score of -2.4.

UGUGGUUCAACAAGAAGCU against CD177 came in with a seed-corrected z-score of -1.65.

ACAGGAGCCACCCUAAAAG against WDR86 had a seed-corrected z-score of 0.75. Sequence UUUGUCUCAAGAAUUAUCA against SPTSSA yielded a seed-corrected z-score of 0.0457.

UGCUGUUAGUUUGUGAUGC against LOC729254: the seed-corrected z-score was 0.247.

UAAUGUCAAAUUUUCCUCC against P2RX7 returned a seed-corrected z-score of -0.332.

UUUCUUAGAAAGCGGUUCC against MORN5 had a seed-corrected z-score of -0.0295. In the case of UGUCAAAUGAAAUUCCUUC against DHX38, the seed-corrected z-score is -0.779. Take AAACUUGUCAUCAGCACGC against MUC13: the seed-corrected z-score was 0.662.

Sequence UUUGCAUCCCUCGCACUUG against MT3 showed a seed-corrected z-score of 0.331. Sequence AUCUUGGACAGUAUCAGCC against IQCF1 registered a seed-corrected z-score of -2.36. With UUCCAGAAAAAGCCGCACG against PLD6, the seed-corrected z-score is -0.608.

In turn, UCUGUGGAUACUGAUAUUC against NRG1 returned a seed-corrected z-score of 1.7. Sequence ACAGUUCUCGCAGUACUGG against GPANK1 yielded a seed-corrected z-score of -0.197. For the sequence UUUGAUUAAAAGGUCUCUG against PIGX, the seed-corrected z-score is -1.29. On to AAUGGAUCCAAAGAGGCUA against KIFC2, for which the seed-corrected z-score was 0.744. Turning to UUCCGUUUAAUUUCAACUG against BRCA2, the seed-corrected z-score is 0.32. As to UUUAUAAAGAGGGUGGAUC against SGCB, the seed-corrected z-score was -0.0761. Next, UCAUAGAAGAGGUCUGUCU against PHF5A: -2.2; UAAAGAUGCAGAUAAUAAC against NMUR1: 0.231. Next, UUUCGAUUUAAAAGAGCCC against RALGPS1: 1.28; UUAAUUCUCGGAUGUGCUC against ANXA11: 0.143; UCAGGGUGCAGCAUGAAUC against LOC338667: 0.765. Turning to UCUUCUUAGACCUUUCGGG against PRPF38A, the seed-corrected z-score is -2.28. With UAUGUUGUCACGCAGCACU against HIST1H4F, the seed-corrected z-score was 1.31. The sequence UUCGCAUUUGUAUUCGACC against GNB4 displayed a seed-corrected z-score of 0.0257.

In turn, UGAAGUAAUGGUGAGAGGG against CRYAB showed a seed-corrected z-score of 0.664.

Regarding AGAGAUCCCGUGUAUGACC against SLC30A2, the seed-corrected z-score was -0.311.

The sequence AAUGUACAAGUGGUCAUUC against MAGED2 displayed a seed-corrected z-score of -2.83. Next, UUCCAUAAAGAGUUCUGCC against ZNF280C: 0.576.

Turning to UAGGUGAACAUCAUGACGC against ITGB5, the seed-corrected z-score turned out to be -0.131.

In the case of UCUGUGGUGAUGAACACUC against OR5J2, the seed-corrected z-score turned out to be -1.13.

Sequence UGAAAAUCACGAGAUUUCC against TEAD1 gave a seed-corrected z-score of 0.305. UAUGCACAAAGUUUGUGGG against CDC42SE2 displayed a seed-corrected z-score of -0.65. UGUUUUACAAGCAAUGUCC against TEX19: the seed-corrected z-score is -2.08. UCCGUUUUCCACGUAGUGC against FRMD1 yielded a seed-corrected z-score of -0.836. On to UCACAAAACACUUUGCCGU against LIMD1, for which the seed-corrected z-score is 0.194.
